Assay results as given in ChEMBL document CHEMBL1157539, “Thousands of chemical starting points for antimalarial lead identification” (Nature, 2010).

Tested on: Plasmodium falciparum
Test: GSK_TCMDC: Inhibition of Plasmodium falciparum 3D7 in whole red blood cells, using parasite LDH activity as an index of growth. Test compounds present at 2uM
Format: functional

Compound	Inhibition
O=C(CCN1CCCCC1)Nc1ccc(Nc2nccc(NCC(O)c3ccccc3)n2)cc1 (stereo not drawn)	100%
O=C(NCCCCCN1CCC(c2c[nH]c3ccccc23)CC1)Nc1ccc(Br)cc1	91%
CN(C)S(=O)(=O)c1cc(-c2ccc3nccc(-c4cccc(S(N)(=O)=O)c4)c3c2)cnc1N	100%

Tested on: Plasmodium falciparum
Test: GSK_TCMDC: Inhibition of Plasmodium falciparum Dd2 in whole red blood cells, using parasite LDH activity as an index of growth. Test compounds present at 2uM
Format: functional

Compound	Inhibition
CCCCOC(=O)C1=C(C)NC2=C(C(=O)CC(c3ccc(OC)c(OC)c3)C2)C1c1ccc(O)cc1 (stereo not drawn)	75%
COc1cc2c(cc1C(F)(F)F)N(C(=O)Nc1cc(F)cc(-c3cncnc3)c1)CC2	52%
Cn1cc(C(=O)Nc2cccc(-c3cccc(-c4nc5ccccc5[nH]4)c3)c2)n(C)c1=O	60%
COc1cccc(CNC[C@@H](O)[C@H](Cc2ccccc2)NC(=O)c2cc(N3CCCC3=O)c3[nH]cc(C(C)C)c3c2)c1	98%
NS(=O)(=O)c1cncc(-c2ccc3nccc(-c4cn[nH]c4)c3n2)c1	100%
O=C(NCCCCN1CC=C(c2ccc3c(c2OCC2CC2)CCCC3)CC1)c1ccc(-c2ccc(C(F)(F)F)cc2)cc1	60%
CC(C)(C)c1ccc(CN2CCC(NC(=O)c3ccc(-c4ccccc4Cl)s3)CC2)cc1.O=C(O)C(F)(F)F	29%
CN1CCC(NCCS(=O)(=O)c2cccc(Nc3ccc(-c4cccc(F)c4)cn3)c2)CC1	0%
Cl.NCCCCc1c(-c2ccc(Cl)c(Cl)c2)[nH]c2ccc(Cl)cc12	20%
CCOC(=O)N1CCC(NC(=O)c2ccc(C(C)(C)C)cc2OC)CC1	0%
Cc1cc(OCCCN2CCC(NS(=O)(=O)c3cccc(Br)c3)CC2)c2ccccc2n1	28%
Cn1cc(CN2CCCC(COC(c3ccc(F)cc3)c3ccc(F)cc3)C2)cn1 (stereo not drawn)	100%
Oc1ccc(Nc2nc(NCc3ccccc3)c3ccccc3n2)cc1	100%
CCCCOP(=O)(OCCCC)C(=Cc1ccc(O)c2ccccc12)P(=O)(OCCCC)OCCCC	64%
CC1(CCc2ccccc2)N=C(N)N(Cc2ccccc2)C(=O)C1c1ccc(Cl)c(Cl)c1.O=C(O)C(F)(F)F (stereo not drawn)	96%
O=C(Nc1ccc(-c2cccc(-c3nc4ccccc4[nH]3)c2)cc1)Nc1ccc(Cl)c(Cl)c1	80%
Cc1ccc2[nH]c(C)cc(=NN=Cc3ccc(Cl)cc3)c2c1	35%
O=C(O)C(F)(F)F.O=S(=O)(NC1CCN(c2ccnc3cc(Cl)ccc23)C1)c1ccc(F)cc1 (stereo not drawn)	88%
Nc1nc(N)c2c(ccc3c2ccn3Cc2ccccc2)n1	94%
Cc1nc(C)c(-c2ccc(C(=O)c3ccc(Cl)cc3)cc2)c(O)c1Br	95%

Compound	Inhibition
CN(C)C=Nc1ccc(OCCCCCCOc2ccc(N=CN(C)C)cc2)cc1.Cc1ccc(S(=O)(=O)O)cc1	94%
O=C(Nc1ccc(Cl)c(Cl)c1)Nc1ccc(F)c([N+](=O)[O-])c1	96%
CCC[C@@H]([C@@H](CC1CCCCC1)C(=O)N[C@H](C(=O)Nc1nccs1)C(C)(C)SCCNC(=O)OCc1ccccn1)N(O)C=O	96%
COc1ccc2nccc(N3CCCN(CCNCc4ccc5c(n4)NC(=O)CS5)CC3)c2n1.Cl	10%
CN(C)CCN(C)Cc1ccc(-c2ccc3c(Nc4ccc(Cl)cc4F)ccnc3c2)o1	76%
Cl.c1ccc2c(Nc3ccc(Oc4ccc(Nc5c6ccccc6nc6ccccc56)cc4)cc3)c3ccccc3nc2c1	99%
O=C(NCCCCCN1CCC(c2ccc(O)cc2)CC1)c1ccc(-c2ccccc2)cc1	0%
CS(=O)(=O)Nc1ccc2[nH]cc(C3CCN(CC4CCC(NC(=O)/C=C/c5ccc(Cl)c(Cl)c5)CC4)CC3)c2n1 (stereo not drawn)	10%
Cc1ccc(NC(=O)C2CCC2)cc1-c1ccc(C(=O)NCC2CC2)cc1	3%
C[C@@H]([C@@H](CCCCc1ccccc1)C(=O)N[C@H](C(=O)Nc1cccnc1)C(C)(C)C)N(O)C=O	98%
Cc1ccc(C(NC(=O)C2CCCCC2)c2ccc3cccnc3c2O)cc1 (stereo not drawn)	59%
CC(CCc1ccccc1)NCC(O)c1cccc([N+](=O)[O-])c1 (stereo not drawn)	98%
Cl.Nc1nc(Nc2cccc(O)c2)nc2ccccc12	79%
Cc1noc(C)c1-c1cccc(CNCc2cccc(-c3ccc(-c4nc5cccc(C)c5[nH]4)cc3)c2)c1.O=C(O)C(F)(F)F	69%
O=C(CCCCCNC(=O)c1ccc(O)c(-c2ccc(Cl)c(Cl)c2)c1)NCCN1CCCCC1	1%
COc1cc(OC)c(OC)cc1C=NN=c1cc(C)[nH]c2ccccc12	95%
O=C(Nc1ccc2c(c1)CCC2)c1ccc(CN2CCCN(Cc3cccc(O)c3)CC2)cc1.O=C(O)C(F)(F)F	46%
O=C(CCN1CCCCC1)Nc1ccc(Nc2nccc(NCC(O)c3ccccc3)n2)cc1 (stereo not drawn)	60%
O=C(NCCCCCN1CCC(c2c[nH]c3ccccc23)CC1)Nc1ccc(Br)cc1	0%
CN(C)S(=O)(=O)c1cc(-c2ccc3nccc(-c4cccc(S(N)(=O)=O)c4)c3c2)cnc1N	98%
